# Bioassay records as filed in PubChem.
# Sm TGR block: blocks Schistosoma mansoni thioredoxin glutathione reductase. Q962Y6. purified TGR, DTNB reduction, TNB absorbance 405 nm. Potency, µM (series often up to 114 µM), for the others: at the top dose activity change, negative = inhibition, actives largely listed as inhibitors. hit rate 3% among 360,000. AID 485364; note: % is set by controls: 0 for no effect and ±100 for the full control effect; nearly all actives have a fitted effect of over 60% in size
#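 Kinetic colorimetric format: TGR-catalysed, NADPH-driven DTNB reduction monitored via TNB absorbance. Enzyme dispensed at 20 nM; compound exposure 15 min at room temperature before reaction start.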
# SARS PLP yeast: inhibitors of SARS-CoV papain-like protease in yeast; S. cerevisiae expressing SARS-CoV PLpro, growth rescue; AID 485353; Potency, µM (titrated, usually from 32.9 µM), for the others: top-dose activity, positive = growth rescue, actives largely listed as activators; hit rate 0.19% among 330,000; calls by dose curve; note: 0% is about no effect; nearly all actives have a fitted effect of over 55% in size
# RE007 growth inh: less growth of the S. pombe RE007 Vpr strain; S. pombe RE007 Vpr strain, BacTiter-Glo ATP luminescence, 24 h; hit rate 0.21% among 360,000; Potency, µM (series often up to 92.2 µM), without a hit: at the highest dose activity change, negative = less growth, hits mostly inhibitors; AID 651644; active = well fitted falling curve with a large enough effect; inconclusive = small, poorly fitted or top-dose-only effect; inactive = no such curve, though single readings can be large or run the other way; note: % is set by controls: 0 for no effect and ±100 for the full control effect; nearly all actives have a fitted effect of over 50% in size
#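 Fission yeast strain RE007, carrying one chromosomally integrated HIV-1 vpr copy, was seeded at OD 0.01 in PMG+AL medium with 23 nL pinned compound. After 24 h at 30 °C and 99% humidity, viability was read by BacTiter-Glo luminescence.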
# LmPK inh: LmPK (Leishmania mexicana) enzyme inhibition | Q27686 | purified LmPK, Kinase-Glo ATP luminescence, 1 h | Potency, µM (highest dose often 57.5 µM), for the others: at the highest dose activity change, negative = inhibition, most hits filed as inhibitors | hit rate 0.37% among 290,000 | AID 1721; note: % is set by controls: 0 for no effect and ±100 for the full control effect
# Target sequence (Q27686 whole entry, looked up): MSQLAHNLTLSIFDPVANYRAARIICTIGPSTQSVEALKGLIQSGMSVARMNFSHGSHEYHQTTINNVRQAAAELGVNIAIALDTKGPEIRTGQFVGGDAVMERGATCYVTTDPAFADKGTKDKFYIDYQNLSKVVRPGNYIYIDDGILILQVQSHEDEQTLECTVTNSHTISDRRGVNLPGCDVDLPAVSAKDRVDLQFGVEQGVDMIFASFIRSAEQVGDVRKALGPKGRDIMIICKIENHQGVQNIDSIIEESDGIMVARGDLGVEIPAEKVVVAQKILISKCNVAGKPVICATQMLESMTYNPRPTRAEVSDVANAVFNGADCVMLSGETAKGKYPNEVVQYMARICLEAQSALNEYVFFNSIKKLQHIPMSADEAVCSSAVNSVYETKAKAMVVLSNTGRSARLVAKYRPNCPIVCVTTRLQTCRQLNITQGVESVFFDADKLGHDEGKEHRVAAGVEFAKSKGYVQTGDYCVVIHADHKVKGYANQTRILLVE
#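 Purified LmPK (0.1 nM) converted ADP (0.1 mM) to ATP with PEP (0.5 mM) in imidazole buffer pH 7.2 with KCl and MgCl2, 1 h at room temperature. ATP was read by Kinase-Glo luminescence; data normalized to uninhibited and no-enzyme controls.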
# TbPYK inhibitor: inhibitors of Trypanosoma brucei pyruvate kinase | TbPYK enzyme, Kinase-Glo Plus ATP luminescence, 45 min | hit rate 0.12% among 410,000 | AID 624173 | Potency, µM (series often up to 76.8 µM), inactives show top-dose activity, negative = inhibition, most hits filed as inhibitors; note: % is set by controls: 0 for no effect and ±100 for the full control effect; nearly all actives have a fitted effect of over 50% in size
#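 ADP (130 uM final) triggers the TbPYK reaction after compound addition; incubation is 45 min at room temperature. Kinase-Glo Plus is then added and luminescence imaged. Normalized data are fitted to concentration-effect curves.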
# NS1 inh: influenza NS1 inhibition | Potency, µM (top dose mostly 46.1 µM), for inactives: at the top dose activity, positive = more growth | hit rate 0.4% among 270,000 | AID 2326; calls by dose curve; note: actives are rising curves; nearly all actives have a fitted effect of over 50% in size
#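 Compounds were scored for reversing the slow growth caused by influenza A NS1 in S. cerevisiae, measured by optical density at 600 nm. Assay medium contained 2% galactose at pH 6.0; NS1-free yeast of the same strain were the positive control.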
# * marks the source's active call; other numbers are inactive results; u = inconclusive; x = no result given; [ ] = dose if it differs, or a comment. An excerpt weighted towards active compounds, which were near 3.3% of everything screened. Unless noted, calls come from the whole dose curve; as a rule, active = well fitted curve in the direction sought with a large enough effect; inconclusive = small, poorly fitted or top-dose-only effect, or another doubt; inactive = no such curve, though single readings can be large; an effect the other way counts as inactive or inconclusive. Potency is the fitted concentration of half-maximal effect.
SMILES,Sm TGR block,SARS PLP yeast,RE007 growth inh,LmPK inh,TbPYK inhibitor,NS1 inh
C=C1CCN(CC(=O)OC)S(=O)(=O)c2ccccc21,32µM*,2%,2%,2%,4%,6%
O=[As](O)(O)c1ccc(Cc2ccc([As](=O)(O)O)cc2)cc1,x,x,x,x,x,-39%
C[C@H](Oc1ccc(Oc2cnc3ccc(Cl)cc3n2)cc1)C(=O)O,x,x,x,x,x,-8%
O=C(NCCc1ccccc1)c1ccc(CSc2nc3cccnc3n2Cc2ccccc2)cc1,1%,x,x,x,2%,x
COC(=O)CN1C(=O)CSc2ccc(S(=O)(=O)Nc3ccc(C)c(Cl)c3)cc21,6%,x,x,x,-4%,x
O=C(CSc1nnnn1Cc1ccccc1)c1ccccc1,1%,-11%,-16%,1%,-10%,-14%
COc1ccc(/C=N/Nc2nccnc2Cl)cc1,0%,-10%,u,7.1µM*,u,-10%
COc1ccc(-c2nc(CS(=O)CC(=O)NCc3ccccc3Cl)c(C)o2)cc1OC (stereo unspecified),-21%,x,x,x,4%,x
COc1ccc(N2CCN(c3ccc(-c4nc(-c5ccccc5C)no4)cc3[N+](=O)[O-])CC2)cc1,-4%,x,x,x,2%,x
Cc1onc(-c2c(F)cccc2Cl)c1C(=O)N1CCCc2ccccc21,-32%,-8%,-19%,5%,7.1µM*,-14%
O=C(Nc1cccc(Oc2ccc(C(=O)O)c(C(=O)O)c2)c1)c1ccc(-c2ccccc2)cc1,-13%,-1%,11%,-3%,-6%,13%
Cc1ccc(S(=O)(=O)c2nc(-c3ccccc3)oc2N2CCC(C(N)=O)CC2)cc1,14µM*,1%,5%,8%,3%,4%
CCOC(=O)/C(C#N)=C/C1=C(N2CCOCC2)CC(C)(C)OC1,28µM*,4%,8%,-4%,0%,3%
CCOC(=O)c1cc2c(=O)n3ccccc3nc2n(Cc2ccco2)c1=NC(=O)c1c(F)cccc1Cl,4µM*,x,x,x,-1%,x
N#Cc1nc(-c2ccc(F)cc2)oc1N1CCCCC1,6%,-4%,-9%,0%,3%,-2%
COCCN=c1scc(-c2cccs2)n1/N=C/c1ccc(O)c(O)c1O,40µM*,-94%,-10%,-7%,u,u
Fc1ccc(CSc2nc3ccccc3[nH]2)cc1,-6%,-18%,u,22µM*,-8%,-62%
O=C1OC(c2ccc(F)cc2)=C/C1=C\c1ccc([N+](=O)[O-])o1,4µM*,-6%,x,21%,x,x
Cc1onc(-c2ccccc2Cl)c1C(=O)N1CCCc2ccccc21,3%,-7%,0%,1%,u,-5%
O=c1c2c(-c3ccccc3)csc2ncn1/N=C/c1cccc([N+](=O)[O-])c1O,-1%,-21%,-25%,u,-2%,x
CSc1nsc(SCC(=O)NC2CCCCC2)n1,-11%,1%,4%,-2%,-4%,-9%
O=c1c2ccccc2nc(SCc2ccccc2)n1Cc1ccco1,28µM*,-4%,6%,2%,0%,-14%
CCC(C)c1ccccc1NC(=O)C(C)NCCN(C)C (stereo unspecified),40µM*,-1%,-4%,0%,0%,1%
COc1ccccc1CCNC(=O)C(=O)NCC(c1ccco1)S(=O)(=O)c1ccc(F)cc1 (stereo unspecified),18µM*,x,x,x,-16%,x
CC(=O)N1CCN(C(=O)CC2OC(=O)c3ccccc32)CC1 (stereo unspecified),u,-45%,45µM*,5%,-8%,-8%
